These results are taken from PubChem BioAssay (EPA / NIEHS).

What is called AC50 is the concentration at which the activity in the assay is half-maximal.

Experiment [1] is described as follows: BSK_SAg_PBMCCytotoxicity: PBMC Cytotoxicity Assessment in the BioMAP Diversity Plus: SAg Assay (AID 2283093).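 Further: PBMC viability measured as Alamar Blue reduction fluorescence at 546/580 nm; fitted both ways against DMSO so a hit may be loss or gain of signal.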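 On AC50: PBMC superantigen activated with SEB plus TSST-1 one hour after compound addition.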 To be noted: primary human HUVEC with PBMC. The procedure, abridged:
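Alamar Blue reduction (6 h, 546/580 nm) reports PBMC cytotoxicity after 90 h superantigen activation (SEB, TSST-1; 20 ng/mL final each) with 1 h compound pre-treatment. Gain or loss of signal fitted versus DMSO.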

Read-out in experiment [2]: Interleukin-8 (IL8), CXCL8 (gene 3576)
As to the kind of experiment: BSK_SAg_IL8: BioMAP Diversity Plus: SAg Assay for Interleukin-8 (IL8) Biomarker Activity (AID 2283094). To be noted: primary human HUVEC with PBMC; actives raise or lower the signal. The essentials:
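HUVEC/PBMC co-culture, 24 h post-dose; IL-8 by ELISA. Gain or loss of signal fitted bidirectionally vs DMSO baseline.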

The nature of experiment [3]: BSK_SAg_Proliferation: Cell Proliferation Assessment in the BioMAP Diversity Plus: SAg Assay (AID 2283095).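 Further: relative cell number as total protein by SRB absorbance in sub-confluent culture.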 To be noted: primary human HUVEC with PBMC. The essentials: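 HUVEC/PBMC co-culture, 96-well. TCA-fixed (10%), 0.1% SRB stain, A560 at 96 h. Protein content used as viability readout; bidirectional fitting vs DMSO control.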
A short description of experiment [4]: BSK_SAg_SRB: Viability Assessment in the BioMAP Diversity Plus: SAg Assay (AID 2283096).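 Further: cells read one day after compound addition; hits may be either gain or loss of signal compared with DMSO.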 The following applies: primary human HUVEC with PBMC. The procedure, abridged: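 This overt-cytotoxicity endpoint quantifies protein in human endothelial/PBMC co-cultures at 24 h using SRB absorbance (560 nm) after trichloroacetic acid fixation. Values reflect signal change from the DMSO negative control, fitted bidirectionally.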

The target in experiment [5] is human CYP19A1, CYP19A1 (gene 1588) (UniProt P11511). As to the kind of experiment: NVS_ADME_hCYP19A1: NovaScreen (NVS) CYP450-related Enzyme Activity (ADME) Assay for human CYP19A1 (AID 2283098; active means hit-call score of the fitted dose curve at least 0.9, where 1 is the maximum). The procedure, abridged:
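Compounds were first screened at 10 uM in duplicate against purified enzyme, with a fluorogenic substrate and fluorescence intensity detection after 0.5 h. Inhibition appears as reduced signal against acetonitrile control.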

Experiment [6] addresses Cytochrome P450 2C18 (Homo sapiens) (UniProt P33260). As to the kind of experiment: NVS_ADME_hCYP2C18: NovaScreen (NVS) CYP450-related Enzyme Activity (ADME) Assay for human CYP2C18 (AID 2283103). The procedure, abridged: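 Enzyme activity measured by fluorescence 0.5 h after compound addition, using recombinant CYP2C18 and a specific substrate. Actives from duplicate 10 uM screening were retested in concentration series (top 20 uM); acetonitrile served as negative baseline.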

For experiment [7], the target named is human CYP2C8, CYP2C8 (gene 1558) (UniProt P10632). As to the kind of experiment: NVS_ADME_hCYP2C8: NovaScreen (NVS) CYP450-related Enzyme Activity (ADME) Assay for human CYP2C8 (AID 2283104). The essentials:
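Fluorescence readout of substrate turnover by recombinant CYP2C8 after 0.5 h, baseline acetonitrile. Single-concentration duplicate screen at 10 uM preceded singleton concentration series (max 20 uM) for compounds passing the inhibition threshold.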

Experiment [8] concerns the target human CYP2C9, CYP2C9 (gene 1559) (UniProt P11712). The experiment is described as follows: NVS_ADME_hCYP2C9: NovaScreen (NVS) CYP450-related Enzyme Activity (ADME) Assay for human CYP2C9 (AID 2283108; active means hit-call score of the fitted dose curve at least 0.9, where 1 is the maximum). The essentials:
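Cell-free assay of recombinant human CYP2C9 produced in Sf9 cells, with enzyme activity read by fluorescence intensity 0.75 h after compound addition. Loss of signal versus an acetonitrile negative control indicates inhibition. Primary screen used 10 uM in duplicate; actives were retested in concentration series.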

The target in experiment [9] is human CYP4F12, CYP4F12 (gene 66002) (UniProt Q9HCS2). As to the kind of experiment: NVS_ADME_hCYP4F12: NovaScreen (NVS) CYP450-related Enzyme Activity (ADME) Assay for human CYP4F12 (AID 2283111; active means hit-call score of the fitted dose curve at least 0.9, where 1 is the maximum). The essentials:
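Recombinant enzyme with a fluorescent substrate, signal read at 0.5 h post-dose; activity loss analysed relative to acetonitrile. Compounds first run in duplicate at 10 uM, with follow-up concentration-response testing of actives.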

Experiment [10] concerns the target rat CYP2A2, Cyp2a2 (gene 24895) (UniProt P15149). The experiment is described as follows: NVS_ADME_rCYP2A2: NovaScreen (NVS) CYP450-related Enzyme Activity (ADME) Assay for rat CYP2A2 (AID 2283116; active means hit-call score of the fitted dose curve at least 0.9, where 1 is the maximum). The essentials: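 Compounds first tested in duplicate at 10 uM, then in singleton concentration series up to 20 uM when over threshold. Activity of the recombinant enzyme read by fluorescence at 0.2 h, normalised to acetonitrile vehicle.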

Read-out in experiment [11]: Monokine induced gamma interferon (MIG), CXCL9 (gene 4283)
As to the kind of experiment: BSK_SAg_MIG: BioMAP Diversity Plus: SAg Assay for Monokine induced gamma interferon (MIG) Biomarker Activity (AID 2283092). The following applies: primary human HUVEC with PBMC; actives raise or lower the signal. The procedure, abridged:
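ELISA readout of MIG/CXCL9; primary human umbilical vein endothelial cells co-cultured with peripheral blood mononuclear cells; 24 h post-dose; gain/loss fit vs DMSO baseline.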

In experiment [12] the target is rat CYP2A1, Cyp2a1 (gene 24894) (UniProt P11711). The experiment is described as follows: NVS_ADME_rCYP2A1: NovaScreen (NVS) CYP450-related Enzyme Activity (ADME) Assay for rat CYP2A1 (AID 2283114). The essentials:
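Cell-free fluorescence enzyme-activity read on recombinant rat CYP2A1, taken 0.75 h post-dosing. Compounds were screened in duplicate at 10 uM, then hits tested in concentration series (max 20 uM); inhibition scored relative to acetonitrile baseline.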

The target of experiment [13] is human CYP1A1, CYP1A1 (gene 1543) (UniProt P04798). As to the kind of experiment: NVS_ADME_hCYP1A1: NovaScreen (NVS) CYP450-related Enzyme Activity (ADME) Assay for human CYP1A1 (AID 2283100; active means hit-call score of the fitted dose curve at least 0.9, where 1 is the maximum). The essentials: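 Read-out: fluorescence intensity from enzymatic turnover of substrate by recombinant CYP1A1, loss of signal indicating inhibition. Incubation 1 h post-dose. Primary single-point 10 uM in duplicate; actives rerun singly with top concentration 20 uM.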
human CYP1A1, CYP1A1 (gene 1543), sequence (P04798 whole entry, looked up): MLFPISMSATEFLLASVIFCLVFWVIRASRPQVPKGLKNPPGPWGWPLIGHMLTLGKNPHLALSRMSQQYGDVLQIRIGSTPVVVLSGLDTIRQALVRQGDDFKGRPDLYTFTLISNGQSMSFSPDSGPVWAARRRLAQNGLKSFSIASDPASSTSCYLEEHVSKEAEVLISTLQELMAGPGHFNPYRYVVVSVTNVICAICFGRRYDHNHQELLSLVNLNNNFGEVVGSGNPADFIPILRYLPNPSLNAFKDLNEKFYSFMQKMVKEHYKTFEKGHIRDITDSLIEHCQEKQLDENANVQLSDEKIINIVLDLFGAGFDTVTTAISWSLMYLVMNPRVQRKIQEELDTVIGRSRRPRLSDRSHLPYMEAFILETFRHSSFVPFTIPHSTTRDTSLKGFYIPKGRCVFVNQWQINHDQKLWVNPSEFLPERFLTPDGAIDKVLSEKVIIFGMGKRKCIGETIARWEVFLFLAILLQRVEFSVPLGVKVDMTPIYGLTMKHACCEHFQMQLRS

For experiment [14], the target named is human CYP2J2, CYP2J2 (gene 1573) (UniProt P51589). The experiment is described as follows: NVS_ADME_hCYP2J2: NovaScreen (NVS) CYP450-related Enzyme Activity (ADME) Assay for human CYP2J2 (AID 2283106; active means hit-call score of the fitted dose curve at least 0.9, where 1 is the maximum). The procedure, abridged: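 Chemicals were first tested at 10 uM in duplicate, and hits meeting criteria such as 30% inhibition were run in singleton concentration series with a 20 uM top concentration. Enzyme activity of recombinant CYP2J2 was measured by fluorescence after 1 h, relative to acetonitrile.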

The target in experiment [15] is human CYP2D6, CYP2D6 (gene 1565) (UniProt P10635). The experiment is described as follows: NVS_ADME_hCYP2D6: NovaScreen (NVS) CYP450-related Enzyme Activity (ADME) Assay for human CYP2D6 (AID 2283107; active means hit-call score of the fitted dose curve at least 0.9, where 1 is the maximum). The procedure, abridged:
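Fluorescence intensity read 1 h post-dosing; insect-cell-expressed recombinant protein with fluorogenic substrate, no cells. Activity is scored as signal loss relative to acetonitrile baseline, first at a single 10 uM concentration in duplicate, then as concentration series for confirmed actives.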

For experiment [16], the target named is Cytochrome P450 3A4 (Homo sapiens) (UniProt P08684). The experiment is described as follows: NVS_ADME_hCYP3A4: NovaScreen (NVS) CYP450-related Enzyme Activity (ADME) Assay for human CYP3A4 (AID 2283110; active means hit-call score of the fitted dose curve at least 0.9, where 1 is the maximum). The essentials: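 Activity is derived from decreased fluorescence intensity relative to acetonitrile, measured 0.33 hour after dosing insect-cell-expressed CYP3A4 in a cell-free format. Screening used 10 uM in duplicate before concentration-response follow-up.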

The target in experiment [17] is human CYP2A6, CYP2A6 (gene 1548) (UniProt P11509). As to the kind of experiment: NVS_ADME_hCYP2A6: NovaScreen (NVS) CYP450-related Enzyme Activity (ADME) Assay for human CYP2A6 (AID 2283099; active means hit-call score of the fitted dose curve at least 0.9, where 1 is the maximum). The procedure, abridged:
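Insect-cell-expressed human CYP2A6 enzyme activity measured by fluorescence intensity 0.5 hour post-dosing. Compounds screened at 10 uM in duplicate, then hits tested singly in concentration series (max 20 uM); acetonitrile baseline.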

Experiment [18] concerns the target human CYP2B6, CYP2B6 (gene 1555) (UniProt P20813). The experiment is described as follows: NVS_ADME_hCYP2B6: NovaScreen (NVS) CYP450-related Enzyme Activity (ADME) Assay for human CYP2B6 (AID 2283101; active means hit-call score of the fitted dose curve at least 0.9, where 1 is the maximum). The procedure, abridged:
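Fluorescence-based enzyme activity of recombinant human CYP2B6, measured 1 h post-dose against acetonitrile vehicle baseline. Screened at a single concentration of 10 uM in duplicate before concentration-response follow-up.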

For experiment [19], the target named is human CYP1A2, CYP1A2 (gene 1544) (UniProt P05177). The experiment is described as follows: NVS_ADME_hCYP1A2: NovaScreen (NVS) CYP450-related Enzyme Activity (ADME) Assay for human CYP1A2 (AID 2283102; active means hit-call score of the fitted dose curve at least 0.9, where 1 is the maximum;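 further: potency for inhibition since loss of fluorescence marks reduced CYP1A2 activity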). The procedure, abridged: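 Fluorescence-intensity enzyme activity read-out, taken 0.5 h post-dosing, using insect-cell-derived recombinant CYP1A2 and specific fluorescent substrate. Acetonitrile served as negative control/baseline. Single-concentration duplicate screen at 10 uM, then concentration-response follow-up.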

Experiment [20] addresses rat CYP1A2, Cyp1a2 (gene 24297) (UniProt P04799). The experiment is described as follows: NVS_ADME_rCYP1A2: NovaScreen (NVS) CYP450-related Enzyme Activity (ADME) Assay for rat CYP1A2 (AID 2283115; active means hit-call score of the fitted dose curve at least 0.9, where 1 is the maximum). The procedure, abridged: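 Primary testing ran in duplicate at 10 uM, with actives re-tested across concentration series. Fluorescence intensity from substrate turnover by recombinant protein, measured 1 hour post-dosing, with signal loss scored against acetonitrile vehicle.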

Inconclusive results are not listed. Some structures have more than one record in an assay (separate samples or runs), and their calls can disagree. The source made the active and inactive calls. How the source made its calls, unless noted: active means hit-call score of the fitted dose curve at least 0.9, where 1 is the maximum; inactive means score below 0.9.

rat CYP2A1, Cyp2a1 (gene 24894), sequence (P11711 whole entry, looked up): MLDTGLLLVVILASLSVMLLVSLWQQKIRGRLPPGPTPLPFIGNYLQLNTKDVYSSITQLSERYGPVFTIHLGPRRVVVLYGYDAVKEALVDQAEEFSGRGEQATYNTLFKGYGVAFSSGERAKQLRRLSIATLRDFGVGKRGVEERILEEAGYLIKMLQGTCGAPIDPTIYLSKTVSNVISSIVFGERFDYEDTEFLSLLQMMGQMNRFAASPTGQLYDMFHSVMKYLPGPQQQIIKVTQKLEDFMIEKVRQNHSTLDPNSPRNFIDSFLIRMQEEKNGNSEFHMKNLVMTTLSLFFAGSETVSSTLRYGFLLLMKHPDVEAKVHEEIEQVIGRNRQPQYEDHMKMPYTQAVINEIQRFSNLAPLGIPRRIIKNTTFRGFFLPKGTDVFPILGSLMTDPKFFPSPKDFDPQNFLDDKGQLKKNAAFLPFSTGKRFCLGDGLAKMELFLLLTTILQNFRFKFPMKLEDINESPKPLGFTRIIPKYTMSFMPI
Cytochrome P450 2C18 (Homo sapiens), sequence (P33260 whole entry, looked up): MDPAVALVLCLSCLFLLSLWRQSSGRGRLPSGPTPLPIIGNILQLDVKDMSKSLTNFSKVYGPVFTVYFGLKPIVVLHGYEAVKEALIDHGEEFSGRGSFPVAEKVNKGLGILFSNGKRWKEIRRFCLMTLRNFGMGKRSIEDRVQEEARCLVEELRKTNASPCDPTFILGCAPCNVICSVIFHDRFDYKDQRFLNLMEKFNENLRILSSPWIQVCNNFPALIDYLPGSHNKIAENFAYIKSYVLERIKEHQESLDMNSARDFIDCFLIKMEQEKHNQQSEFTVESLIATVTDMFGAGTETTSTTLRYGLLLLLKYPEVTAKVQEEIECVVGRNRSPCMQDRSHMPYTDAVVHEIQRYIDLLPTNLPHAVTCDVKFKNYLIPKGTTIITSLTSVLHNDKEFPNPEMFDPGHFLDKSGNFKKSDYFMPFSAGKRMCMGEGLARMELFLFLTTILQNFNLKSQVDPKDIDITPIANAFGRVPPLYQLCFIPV
rat CYP2A2, Cyp2a2 (gene 24895), sequence (P15149 whole entry, looked up): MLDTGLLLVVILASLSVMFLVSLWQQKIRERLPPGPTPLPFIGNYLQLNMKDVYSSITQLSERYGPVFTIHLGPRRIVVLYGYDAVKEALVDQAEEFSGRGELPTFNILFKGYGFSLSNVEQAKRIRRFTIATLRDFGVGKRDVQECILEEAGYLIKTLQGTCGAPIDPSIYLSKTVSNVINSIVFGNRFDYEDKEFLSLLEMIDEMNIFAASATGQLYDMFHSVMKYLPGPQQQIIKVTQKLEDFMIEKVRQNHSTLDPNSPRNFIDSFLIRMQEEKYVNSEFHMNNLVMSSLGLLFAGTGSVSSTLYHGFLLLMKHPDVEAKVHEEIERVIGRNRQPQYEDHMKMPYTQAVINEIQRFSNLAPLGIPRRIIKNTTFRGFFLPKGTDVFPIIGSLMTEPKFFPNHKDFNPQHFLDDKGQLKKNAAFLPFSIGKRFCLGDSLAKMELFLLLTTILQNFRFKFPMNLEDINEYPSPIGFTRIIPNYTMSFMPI
human CYP2C9, CYP2C9 (gene 1559), sequence (P11712 whole entry, looked up): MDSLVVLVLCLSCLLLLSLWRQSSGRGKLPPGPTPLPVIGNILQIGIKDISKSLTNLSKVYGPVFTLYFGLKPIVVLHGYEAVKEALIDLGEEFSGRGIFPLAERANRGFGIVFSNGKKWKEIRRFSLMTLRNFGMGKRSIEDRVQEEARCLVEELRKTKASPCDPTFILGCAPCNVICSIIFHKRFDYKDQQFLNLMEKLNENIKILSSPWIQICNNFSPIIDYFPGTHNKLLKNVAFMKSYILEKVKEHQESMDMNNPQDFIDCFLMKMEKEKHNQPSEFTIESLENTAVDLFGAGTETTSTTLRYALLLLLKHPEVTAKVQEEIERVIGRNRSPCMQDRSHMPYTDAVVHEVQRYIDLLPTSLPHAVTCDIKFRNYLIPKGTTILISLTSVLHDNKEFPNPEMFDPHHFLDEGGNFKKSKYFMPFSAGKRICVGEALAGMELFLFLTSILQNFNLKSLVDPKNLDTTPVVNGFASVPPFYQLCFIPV
human CYP19A1, CYP19A1 (gene 1588), sequence (P11511 whole entry, looked up): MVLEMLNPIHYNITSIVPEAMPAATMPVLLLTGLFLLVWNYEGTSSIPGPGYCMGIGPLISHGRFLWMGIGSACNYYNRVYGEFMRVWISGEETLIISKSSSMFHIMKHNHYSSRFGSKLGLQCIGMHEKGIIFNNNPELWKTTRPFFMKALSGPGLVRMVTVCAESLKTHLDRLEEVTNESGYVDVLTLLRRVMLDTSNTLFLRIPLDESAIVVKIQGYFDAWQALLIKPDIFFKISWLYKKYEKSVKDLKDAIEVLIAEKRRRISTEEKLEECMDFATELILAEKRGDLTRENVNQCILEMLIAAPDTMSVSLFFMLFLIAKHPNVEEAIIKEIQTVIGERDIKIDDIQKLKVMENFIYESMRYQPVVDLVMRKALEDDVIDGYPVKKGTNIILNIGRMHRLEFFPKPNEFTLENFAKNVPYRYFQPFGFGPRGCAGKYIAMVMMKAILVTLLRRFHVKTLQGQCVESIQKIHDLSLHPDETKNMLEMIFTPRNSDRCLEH
human CYP2D6, CYP2D6 (gene 1565), sequence (P10635 whole entry, looked up): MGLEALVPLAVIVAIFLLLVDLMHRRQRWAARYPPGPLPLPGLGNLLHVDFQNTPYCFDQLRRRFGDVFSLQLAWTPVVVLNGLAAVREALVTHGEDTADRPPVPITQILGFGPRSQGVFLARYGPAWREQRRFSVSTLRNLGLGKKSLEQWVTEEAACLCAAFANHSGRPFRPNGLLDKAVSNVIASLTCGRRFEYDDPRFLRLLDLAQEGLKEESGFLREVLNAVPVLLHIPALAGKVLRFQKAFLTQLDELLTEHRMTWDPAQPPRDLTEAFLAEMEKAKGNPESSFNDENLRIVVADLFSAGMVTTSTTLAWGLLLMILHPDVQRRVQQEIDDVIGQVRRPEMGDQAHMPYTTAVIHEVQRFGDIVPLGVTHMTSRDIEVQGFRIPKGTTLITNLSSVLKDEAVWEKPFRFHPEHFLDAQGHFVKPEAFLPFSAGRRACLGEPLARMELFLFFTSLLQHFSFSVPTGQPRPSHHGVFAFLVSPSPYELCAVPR
human CYP2B6, CYP2B6 (gene 1555), sequence (P20813 whole entry, looked up): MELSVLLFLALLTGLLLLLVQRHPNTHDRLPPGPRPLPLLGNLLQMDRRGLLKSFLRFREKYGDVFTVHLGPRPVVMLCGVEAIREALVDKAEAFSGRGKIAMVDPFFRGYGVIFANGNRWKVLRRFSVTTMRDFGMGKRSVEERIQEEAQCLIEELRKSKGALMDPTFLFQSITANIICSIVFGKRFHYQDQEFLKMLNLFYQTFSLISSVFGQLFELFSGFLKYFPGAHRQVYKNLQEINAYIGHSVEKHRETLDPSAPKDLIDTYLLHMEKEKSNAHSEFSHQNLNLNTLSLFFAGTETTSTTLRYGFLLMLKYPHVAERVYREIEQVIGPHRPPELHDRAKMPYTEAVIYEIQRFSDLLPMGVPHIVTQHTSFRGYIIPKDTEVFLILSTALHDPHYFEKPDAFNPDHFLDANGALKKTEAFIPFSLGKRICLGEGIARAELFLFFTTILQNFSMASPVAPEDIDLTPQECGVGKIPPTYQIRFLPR
human CYP2C8, CYP2C8 (gene 1558), sequence (P10632 whole entry, looked up): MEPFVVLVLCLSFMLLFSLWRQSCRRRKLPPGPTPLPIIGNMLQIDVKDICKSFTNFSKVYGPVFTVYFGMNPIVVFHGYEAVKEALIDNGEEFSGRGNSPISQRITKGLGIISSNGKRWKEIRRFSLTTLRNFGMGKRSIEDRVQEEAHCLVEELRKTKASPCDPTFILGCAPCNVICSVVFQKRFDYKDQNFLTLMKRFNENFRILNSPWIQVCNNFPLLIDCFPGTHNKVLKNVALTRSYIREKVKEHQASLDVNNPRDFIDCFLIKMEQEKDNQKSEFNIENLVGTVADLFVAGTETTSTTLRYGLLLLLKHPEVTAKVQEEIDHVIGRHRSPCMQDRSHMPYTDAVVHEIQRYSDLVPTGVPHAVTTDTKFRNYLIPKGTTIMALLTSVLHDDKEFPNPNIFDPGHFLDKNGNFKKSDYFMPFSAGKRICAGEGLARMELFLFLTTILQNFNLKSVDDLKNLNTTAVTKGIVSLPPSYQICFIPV
human CYP2A6, CYP2A6 (gene 1548), sequence (P11509 whole entry, looked up): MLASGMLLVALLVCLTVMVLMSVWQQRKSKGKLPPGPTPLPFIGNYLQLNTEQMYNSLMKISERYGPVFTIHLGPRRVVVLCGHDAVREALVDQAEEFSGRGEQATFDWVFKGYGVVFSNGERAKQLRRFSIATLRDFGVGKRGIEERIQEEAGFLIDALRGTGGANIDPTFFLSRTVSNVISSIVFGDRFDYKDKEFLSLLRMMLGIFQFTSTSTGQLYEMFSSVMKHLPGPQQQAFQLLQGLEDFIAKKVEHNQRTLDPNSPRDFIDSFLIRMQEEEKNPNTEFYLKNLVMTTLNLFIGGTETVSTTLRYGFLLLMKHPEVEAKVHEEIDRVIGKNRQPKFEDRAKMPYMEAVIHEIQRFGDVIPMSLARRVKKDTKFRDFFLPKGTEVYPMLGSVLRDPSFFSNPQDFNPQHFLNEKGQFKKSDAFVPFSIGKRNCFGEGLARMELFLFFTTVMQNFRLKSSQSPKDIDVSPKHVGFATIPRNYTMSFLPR

Regarding `O=C(O)C(F)(F)C(F)(F)C(F)(F)C(F)(F)C(F)(F)C(F)(F)C(F)(F)F`, the result in [1], in [2], in experiment [3], in experiment [4], in [5] and in experiment [6] was inactive. Besides, the call in experiment [7], in [8] and in experiment [9] was inactive. The half-maximal activity concentration (AC50) in experiment [2] is 44.3 µM (active); in experiment [8] it was 0.237 µM (active); in [10], 2.68 µM (active).
For `CC(C)N(C(=O)COc1nnc(C(F)(F)F)s1)c1ccc(F)cc1`, the result in experiment [11], in [1], in experiment [2] and in experiment [4] was inactive. Also, the concentration at half-maximal activity (AC50) in experiment [6] was 5.82 µM (active); in experiment [12], 10 µM (active).
Take `CC1(c2ccc(Oc3ccccc3)cc2)OC(=O)N(Nc2ccccc2)C1=O` (configuration not stated): the AC50 is 34.1 µM (active) in experiment [11], 11.8 µM (active) in experiment [2] and 30.3 µM (active) in experiment [4]. The result in experiment [1] was inactive.
For `CCC(C)Nc1c([N+](=O)[O-])cc(C(C)(C)C)cc1[N+](=O)[O-]` (configuration not stated), the result in experiment [11] and in [4] was inactive. The half-maximal activity concentration (AC50) in experiment [1] was 31.9 µM (active); in experiment [2] it was 20 µM (active).
In the case of `CC[C@H](C)[C@H]1O[C@]2(C=C[C@@H]1C)C[C@@H]1C[C@@H](C/C=C(\C)[C@@H](O[C@H]3C[C@H](OC)[C@@H](O[C@H]4C[C@H](OC)[C@@H](O)[C@H](C)O4)[C@H](C)O3)[C@@H](C)/C=C/C=C3\CO[C@@H]4[C@H](O)C(C)=C[C@@H](C(=O)O1)[C@]34O)O2` (tested in a mixture with another compound), the AC50 in experiment [11] is 10.8 µM (active); in [1], 6.1 µM (active); in [2] it was 4.07 µM (active); in experiment [3], 4.56 µM (active); in experiment [4], 5.54 µM (active); in experiment [6], 5.02 µM (active). The half-maximal activity concentration (AC50) in [7] was 2.79 µM (active); in experiment [14] it was 5.47 µM (active); in experiment [12], 12.7 µM (active). The result in experiment [5], in experiment [13] and in experiment [10] was inactive.
`[2H]C1([2H])[n+]2ccccc2-c2cccc[n+]2C1([2H])[2H]`: the result in experiment [1], in experiment [2] and in experiment [4] was inactive. Besides, the AC50 was 2.03 µM (active) in experiment [15] and 2.25 µM (active) in [16].
Regarding `CCC(C)(NC(=O)c1cc(Cl)c(C)c(Cl)c1)C(=O)CCl` (configuration not stated), the half-maximal activity concentration (AC50) in experiment [1] was 20 µM (active); in experiment [2] it was 5.75 µM (active); in [4] it was 23.6 µM (active).
`CN1CSC(=S)N(C)C1`: the AC50 is 14.4 µM (active) in experiment [1], 20.2 µM (active) in experiment [2], 10 µM (active) in experiment [18] and 4.32 µM (active) in experiment [6]. Besides, the outcome in experiment [4] and in experiment [17] was inactive.
Turning to `COP(=S)(OC)Oc1ccc([N+](=O)[O-])cc1`, the AC50 was 11.5 µM (active) in experiment [1]; 20 µM (active) in experiment [2]; 21.7 µM (active) in experiment [4]; 2.85 µM (active) in experiment [17]; 6.61 µM (active) in [13]; 0.547 µM (active) in [18]. Further, the half-maximal activity concentration (AC50) in experiment [19] is 1.06 µM (active); in experiment [6], 2.7 µM (active); in experiment [14], 2.25 µM (active); in experiment [15], 4.79 µM (active); in experiment [8], 4.05 µM (active); in [12], 7.12 µM (active). For the same molecule, the half-maximal activity concentration (AC50) in experiment [10] is 5.69 µM (active). The outcome in [5] and in experiment [20] was inactive.
